Hits are enriched below; roughly 2.3% of the tested compounds scored in any of these assays.
CF NFkB block: inhibitors of cystic fibrosis induced NF-kB; KKLEB NF-kB-GFP reporter, PAF-induced, GFP fluorescence overnight; inhibition, % at 5 µM; hit rate 0.86% among 360,000;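 active means at least 50% inhibition at 5 µM, scaled per plate between neutral and stimulator controls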;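 further: PAF is a Pseudomonas aeruginosa culture filtrate used as stimulus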
KKLEB cytotox: reduces viability of KKLEB cystic fibrosis airway cells. KKLEB CF airway cells viability, ATPlite luminescence, overnight; hits give low values; cells stimulated with P. aeruginosa culture filtrate. activity change (cytotoxicity), % at 5 µM. hit rate 0.36% among 360,000;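 active means corrected activity change at or below -50% at 5 µM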
TWEAK-Fn14 inh: blocks TWEAK-Fn14 interaction in a reporter cell assay; hit rate 2% among 360,000; TWEAK-stimulated Fn14 reporter cells, luciferase luminescence, 8 h; inhibition, % at 10 µM; in the data active means inhibition above about 50%
LGR2 inh: blocks bursicon-induced cAMP signaling via Drosophila LGR2; HEK293 LGR2, CRE-luciferase, bursicon-stimulated, 4 h; inhibition, % at 9.99 µM; hit rate 0.35% among 380,000; AID 720647;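 active means drop in luminescence signal, shown as inhibition above about 50% in the replicate tests, limit read from the data, passing the limit was not always enough; inconclusive means probably only some replicates passing the limit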;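 further: agonist challenge used bursicon conditioned medium at about half maximal strength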
HIF-2a inh: blocks HIF-2a reporter activity; AID 624352; inhibition, % at 18.8 µM; hit rate 0.72% among 360,000; 786-0 RCC cells HIF-2a reporter, luciferase luminescence, overnight;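 active means inhibition of the luminescence signal of 40% or more relative to plate controls, in a single-dose primary screen at 18.75 µM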
hiPSC survival: hiPSC single-cell survival enhancement; survival enhancement, % at 20 µM; hit rate 0.044% among 360,000; AID 602274; ATPlite luminescence; 100% = ROCK inhibitor wells, 0% = DMSO; in the data active means survival enhancement above about 18%;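 further: cells exposed to compounds for 16 hours before the ATP read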
Numbers stand for hits; – = inactive; ? = inconclusive; · = no result given.

SMILES | CF NFkB block | KKLEB cytotox | TWEAK-Fn14 inh | LGR2 inh | HIF-2a inh | hiPSC survival
COc1nc(NCCc2ccc(OC)c(OC)c2)nc(OC)n1 | – | – | – | · | – | –
O=C(C[C@H]1CC[C@H](NS(=O)(=O)c2cccc(F)c2)[C@@H](CO)O1)NCc1ccc2c(c1)OCO2 | · | · | · | – | · | ·
Cc1cc(C)c(CN2CCN(C(=O)Cn3cnc(C(=O)Nc4ccc(C)c(C)c4)n3)CC2)c(C)c1 | – | -69 | – | – | – | –
C=CCN1C(=O)NC(c2ccc(OC)cc2)(C(F)(F)F)S/C1=C(\C#N)c1nnc(N2CCOCC2)n1-c1ccccc1 (configuration not stated) | – | – | 50 | – | – | –
C=CCc1cccc(/C=N/NC(=O)CNc2cccc3ccccc23)c1O | – | – | 69 | · | – | –
CCOc1ccc(/C=N/NC(=O)c2nnn(-c3nonc3N)c2-c2ccc(OCC)cc2)cc1 | – | – | – | – | – | –
COc1cccc(S(=O)(=O)N2C[C@@H](O)COC[C@H]3O[C@H](CC(=O)Nc4ccccc4)CC[C@@H]32)c1 | · | · | · | – | · | ·
COc1cc(C(=O)Nc2nc(-c3ccc(Cl)cc3)c(C)s2)ccc1OCC(=O)Nc1ccc(F)cc1 | – | -58 | – | – | – | –
C[C@H]1CN([C@@H](C)CO)C(=O)Cc2cc(NC(=O)Cc3ccccc3)ccc2O[C@H]1CN(C)CC1CCCCC1 | · | · | · | – | · | ·
CC(C)c1c(C(=O)N/N=C/c2ccc(OCc3ccccc3)cc2)nnn1-c1nonc1N | – | – | – | – | – | –
COc1cc(C(C)=O)ccc1OCC(=O)OCC(=O)c1cc(C)n(CC2CCCO2)c1C (configuration not stated) | – | – | – | – | – | –
Cc1cc(NC(=O)C2CCCN2C(=O)Nc2cccc(Cl)c2)ccc1-n1cnnn1 (configuration not stated) | – | – | 55 | – | – | –
C=C(C)CN=C1SC(C(=O)Nc2sc3c(c2C(=O)OC)CCC3)C(N)=C1C(N)=O (configuration not stated) | – | – | 57 | – | – | –
CC(C)(C)[C@H]1C=C(C(=O)Nc2ccccc2)O[C@@H](OCCCCO)C1 | – | – | 84 | – | – | –
O=C(Nc1ncc([N+](=O)[O-])s1)c1ccc2c(c1)OCO2 | – | – | 102.5 | 91.1 | 61.0 | –
CCCN1[C@@H]2Cn3c(ccc(-c4ccccc4OC)c3=O)[C@H]1[C@@H](C(=O)N1CCOCC1)[C@@H]2CO | · | · | · | – | · | ·
COc1cccc2cc(-c3nc4ccccc4[nH]3)c(=O)oc12 | – | – | – | – | – | –
Cc1sc2cc3c(c(C(=O)c4ccccc4)[n+]2c1C)-c1cccc2cccc-3c12 | · | · | · | 65 | · | ·
CCOC(=O)c1sc(N(Cc2ccccc2)C(=O)COC(=O)c2ccc(O)cc2)nc1C | – | – | 71 | – | – | –
CC(=O)N1[C@@H](CO)[C@H](c2ccccc2)C12CN(C(=O)Nc1ccccc1F)C2 | · | · | · | – | · | ·
COC(=O)C[C@H]1CC[C@H](NS(=O)(=O)c2ccccc2F)[C@H](CO)O1 | · | · | · | – | · | ·
O=c1c2c(-c3ccccc3)csc2nc2c3ccccc3c(NCCN3CCOCC3)nn12 | – | – | – | 64 | – | –
Cc1ccc(-c2nc(N/N=C/c3cccnc3)c3ccccc3n2)cc1 | – | -71 | – | · | – | –
Cc1ccc(C(=O)CSc2nc3cccnc3n2C)cc1 | – | – | – | · | – | –
OCCN(CCO)CC(O)COc1ccc(Br)cc1 (configuration not stated) | – | – | – | – | – | –
SMILES | CF NFkB block | KKLEB cytotox | TWEAK-Fn14 inh | LGR2 inh | HIF-2a inh | hiPSC survival
COc1ccc(-n2cc(-c3ccccc3)c3c(NCCCN4CCOCC4)ncnc32)cc1 | – | – | – | – | – | –
COc1ccc(C(C)=O)cc1CSc1nnc(C)s1 | – | – | – | · | – | –
COc1cc(Br)c(/C=C/c2ccc3cccc(O)c3n2)cc1OC | – | – | – | – | – | –
O=C(NC1CCN(S(=O)(=O)c2ccccc2C(F)(F)F)CC1)c1ccco1 | – | – | 56 | – | – | –
Cc1noc2ncnc(Sc3ccc(Br)cc3)c12 | – | – | 66 | 76 | – | –
CCN1[C@@H]2c3ccc(-c4ccccc4)c(=O)n3C[C@H]1[C@H](CO)[C@H]2C(=O)NCc1ccccc1 | · | · | · | – | · | ·
CC(C)Cc1cc(C(=O)Nc2cccc(O)c2)no1 | – | – | 64.9 | – | – | –
CSc1nccn1C(=O)c1ccccc1[N+](=O)[O-] | – | – | 107.8 | – | – | –
Cc1ccc(S(=O)(=O)Nc2ccc3c(c2)CC(=O)N([C@@H](C)CO)C[C@H](C)[C@H](CN(C)C(=O)Nc2cccc4ccccc24)O3)cc1 | · | · | · | – | · | ·
COc1ccc(N2CCN(C(=S)NC(C)c3ccccc3)CC2)cc1 (configuration not stated) | – | – | – | – | – | –
c1ccc(C[n+]2ccc3ccccc3c2)cc1 | – | – | – | – | – | –
CC(C)(C)n1ncc2c(=O)n(CC(=O)OCc3ccccc3)cnc21 | – | – | 99.5 | 93.2 | – | –
C[C@@H]1CN([C@H](C)CO)C(=O)c2cccc(NS(C)(=O)=O)c2O[C@@H]1CN(C)S(=O)(=O)c1ccc(F)cc1 | · | · | · | – | · | ·
O=C(Nc1cccc([N+](=O)[O-])c1)c1ccc2ccccc2c1O | – | – | 53 | – | – | –
Cc1sc(NC(=O)CCCC(=O)O)c(C(N)=O)c1-c1ccccc1 | – | – | 53 | – | 78 | –
COc1ccc(CC2=CC(=O)c3ccccc3C2=O)cc1 | 52 | – | – | – | – | –
C[C@H]1CN([C@@H](C)CO)C(=O)c2cc(-c3ccncc3)cnc2O[C@@H]1CN(C)Cc1ccc(F)cc1 | · | · | · | – | · | ·
COCCCNc1ccn2nc(-c3ccc(OCc4ccccc4)cc3)cc2n1 | – | – | 78.5 | – | – | –
COc1ccc(Nc2c3ccccc3nc3ccccc23)cc1 | – | – | – | – | – | –
Cc1cccc(C(P(=O)(c2ccccc2)c2ccccc2)P(=O)(c2ccccc2)c2ccccc2)n1 | – | – | 79.2 | – | – | –
COC(=O)c1ccccc1-c1c2ccc(=N)cc-2oc2cc(N)ccc12 | – | – | 53 | – | – | –
COc1ccc(-n2c(C)cc(C(=O)COC(=O)c3cc(NC(=O)c4cccs4)c(OC)c(OC)c3)c2C)cc1 | – | – | – | – | – | –
O=C(Nc1nc(-c2cccs2)c(C(=O)C(F)(F)F)s1)c1ccccc1 | – | – | 56 | – | – | –
C[C@@H]1CCCCO[C@H](CN(C)Cc2ccncc2)[C@@H](C)CN([C@@H](C)CO)C(=O)c2cc(NC(=O)Nc3ccc(F)cc3)ccc2O1 | · | · | · | – | · | ·
Cc1ccc(OCCNC(=O)c2ccc(COc3ccccc3)o2)cc1 | – | – | – | – | – | –
CC(=O)N1[C@@H]2c3ccc(-c4cccnc4)c(=O)n3C[C@H]1[C@H](CO)[C@H]2C(=O)N1CCc2ccccc2C1 | · | · | · | – | · | ·
CC(C)Cc1ccc(C(=O)NCCOc2ccccc2)o1 | – | – | 51 | – | – | –
CC(=O)Nc1cc(N=Cc2ccc(O)cc2O)c(Cl)cc1Cl | – | – | 98.7 | · | – | –
CCC(C)(C)NC(=O)CN(C(=O)CCC(=O)Nc1nccs1)c1ccc2c(c1)OCCO2 | – | – | 64 | – | – | –

Screening data from PubChem.
